Here are results for 40 compounds from PubChem BioAssay (NCATS).

Results filed as inconclusive are left out. Values without a mark were called inactive. Calls come from the whole dose curve; as a rule, active = well fitted activation curve with a large enough effect; inconclusive = small, poorly fitted or top-dose-only effect; inactive = flat fitted curve, though single readings scatter.

The nature of this assay: qHTS for Activators of Parkin Expression: LOPAC Validation Assay (NLuc Reporter) (AID 720572;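 note: 0% = DMSO and 100% = positive control compound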). As to conditions: Parkin promoter NanoLuc reporter cells, luminescence; series mostly up to 46.1 µM; activation: at the top concentration. The source says:
Parkin is an E3 ubiquitin ligase localized in the cytosol of cells expressed in many tissues, including brain, skeletal muscle, heart and liver tissues. One hour after stress induction by mitochondrial uncouplers (which mimic mitochondria damage by decreasing the mitochondrial inner membrane electrochemical gradient that is used to produce ATP), Parkin translocates from the cytosol to mitochondria in many cultured cell types, including neurons and HeLa cells. Administration of other mitochondrial poisons, such as Paraquat and azide in cells lacking mitochondrial DNA (mtDNA), induces Parkin translocation to mitochondria. […] It was proposed that Parkin (together with Pink1) mediates a mitochondrial quality control pathway to maintain organelle population fidelity by removing damaged mitochondria. Understanding the normal physiologic role of Parkin (and Pink1) may uncover novel treatment strategies for sporadic Parkinson's disease patients with mutation in these genes.
A cell based qHTS in 1536 well format was developed assess modulation of Parkin expression using a neuronal cell line that stably expresses a stably expresses a luminescent coincidence reporter (FLuc and NLuc reporters) behind the Parkin promoter. The LOPAC library is used to validate the assay for quantitative high-throughput screening. The data herein reports the signal from the NLuc reporter. An increase in this signal = activation of Parkin expression. For this assay , a positive control normalized signal increase corresponding to a high quality qHTS curve class in both luminescent channels is the desired outcome for this assay.
NIH Chemical Genomics Center [NCGC]
NIH Molecular Libraries Probe Centers Network [MLPCN]
Assay Submitter (PI): Richard Youle, National Institute of Neurological Disorders and Strokes (NINDS), NIH
[1] Narendra, D., et al., Parkin is recruited selectively to impaired mitochondria and promotes their autophagy. J Cell Biol, 2008. 183(5): p.
[2] Suen, D.F., et al., Parkin overexpression selects against a deleterious mtDNA mutation in heteroplasmic cybrid cells. Proc Natl Acad Sci U S A, 2010. […] 11835-40.
[3] Cheng K, Inglese J. A coincedence reporter-gene system for high-throughput screening. Nat Methods. 2012: 9(10);937
Five microliters (1,500 cells/well) of the Parkin coincidence reporter cells were seeded to 1536 well assay plates (Greiner Catalog # 789173-F) and incubated at 37 C, 5% CO2 for 24 hours. Compounds (23 nL) were pinned using the Kalypsys robotic system equipped with 1536 pin head adaptor in 7-point dose response. The assay plates were incubated for additional 24 hr at 37 C, 5% CO2 followed by a volume reduction in each well to 2 uL using an automated plate washer/aspirator. Following the volume reduction,2 uL of FLuc detection reagent and plates were incubated for 10 minutes at room temperature. The FLuc luminescence signal was obtained using the PerkinElmer ViewLux plate imager and then 2 uL of NanoLuc detection reagent was added to the plates. After another 10 minute incubation, NanoLuc signal was obtained using the PerkinElmer ViewLux plate imager as before. Data from each channel was normalized to DMSO (neutral control) and the positive control compounds (100%).
As for `O[Si](CCCN1CCCCC1)(c1ccc(F)cc1)C1CCCCC1` (stereo not given), the “activation” value is -6.24%. Under `Oc1cc2c(cc1O)C(c1ccccc1)CNCC2` (stereo not given) stands 1.28%; under `CCCCS(=N)(=O)CC[C@H](N)C(=O)O` (stereo not given in full), -3.28%; under `Cc1cccc(C)c1OCC(N)C(C)C` (stereo not given), -2.34%. As for `NC1(C(=O)O)CCCCC1`, the “activation” value is -1.57%.

With `NC(C(=O)N[C@@H]1C(=O)N2C(C(=O)O)=C(Cl)CS[C@H]12)c1ccccc1` (stereo not given in full), the “activation” value was -2.02%. With `C/C(=C\c1ccc(C(=O)O)cc1)c1ccc2c(c1)C(C)(C)CCC2(C)C`, the “activation” value was 14%. On to `O=C(c1ccc2c(c1)OCCO2)N1CCCCC1`, for which the “activation” value was -2.49%. Consider `O=C(O)c1ccccc1Nc1cccc(OCc2ccc3ccccc3n2)c1`, for which the “activation” value was 25.4%. On to `NC1C=CC=C(C(=O)O)C1` (stereo not given), for which the “activation” value is -1.47%. As for `O=c1ccn([C@@H]2O[C@H](COP(=O)(O)OP(=O)(O)O)[C@@H](O)[C@H]2O)c(=O)[nH]1`, the “activation” value is 1.1%. As to `CN1CCC2(CCN3CCc4c(oc5ccccc45)C3C2)N(C)C1=O` (stereo not given), the “activation” value was -2.31%. Consider `N#C/C(=C\c1ccc(O)c(O)c1)C(=O)NCCc1ccccc1`, for which the “activation” value is 2.91%. `COC(=O)C(N)Cc1ccc(Cl)cc1` (stereo not given): the “activation” value is -8.65%.

For `Nc1ccc2c3c(cccc13)C(=O)NC2=O`, the “activation” value was 9.78%. With `C[C@H]1CC2C3CCC4=CC(=O)C=C[C@]4(C)[C@@]3(Cl)[C@@H](O)C[C@]2(C)[C@@]1(O)C(=O)CO` (stereo not given in full), the “activation” value was 1.97%. Take `CC(C)NC[C@H](O)COc1cccc2ccccc12`: the “activation” value was -2.59%.

Turning to `Cn1ccnc1`, the “activation” value is -4.3%. As for `CCCCCC(O)CCCC(=O)O` (stereo not given), the “activation” value is -2.13%. Turning to `NC1(C(=O)O)CCc2cc(C(=O)O)ccc21` (stereo not given), the “activation” value is 1.07%. `Nc1nc2[nH]c(=O)cnc2c(=O)[nH]1`: the “activation” value is -2.02%. On to `COc1cc(N)c(Cl)cc1C(=O)OCCN1CCCCC1`, for which the “activation” value is -16.6%. As for `Cc1nc2n(c(=O)c1CCN1CCC(c3noc4cc(F)ccc34)CC1)CCCC2O` (stereo not given), the “activation” value was -3.77%. Turning to `O=C(O)C1=CCCNC1`, the “activation” value was -1.27%. With `O=c1onc2n1-c1cc(Br)ccc1OC2`, the “activation” value was -3.21%.

Take `CC1C(=O)N(C)C(=O)c2nc[nH]c21` (stereo not given): the “activation” value is -1.77%. Regarding `Nc1nc2c(nc(Br)n2C2OC3COP(=O)(O)O[C@@H]3C2O)c(=O)[nH]1` (stereo not given in full), the “activation” value was 2.26%. Consider `CC(N)=O`, for which the “activation” value was 1.88%. In the case of `N[C@H](C(=O)O)[C@H](O)C(=O)O`, the “activation” value is 1.66%. With `C#CCn1c(=O)c2c(ncn2C)n(C)c1=O`, the “activation” value was 1.26%. For the compound `COc1cc(C(O)CO)ccc1O` (stereo not given), the “activation” value was -2.12%.

In the case of `O=C(O)/C(=C/c1c(C(=O)O)[nH]c2cc(Cl)cc(Cl)c12)c1ccccc1`, the “activation” value is 2.89%.

In the case of `O=C(O)C1CN(CCCP(=O)(O)O)CCN1` (stereo not given), the “activation” value was 0.7%. Regarding `C=CC[C@H](N)C(=O)O`, the “activation” value is -1.75%. The result for `COc1ccccc1N1CCN(CCN(C(=O)c2ccc(F)cc2)c2ccccn2)CC1` reads -7.13%; that for `N[C@H](C(=O)O)[C@H]1C[C@@H]1C(=O)O`, -3.73%; that for `CCCCCCC(=O)OC1CC(C)(C)NC(C)(C)C1`, -0.302%. Regarding `Nc1ncnc2c1ncn2C1CCCC1`, the “activation” value is 6.16%. For the compound `N=C(N)c1ccccc1`, the “activation” value was -1.66%.

Consider `CCCn1c(=O)c(C)cn2nc(N)nc12`, for which the “activation” value is 3.24%.
